# RGS4-Gao reg: human RGS4-Galphao interaction regulation | Multiplexed bead flow cytometry, RGS4-Galphao binding; actives lie on both sides | binding response (% of control), % at 10 µM | 220,000 tested, 0.33% active | AID 1415; in the data active = binding response below about 49% or above about 150%; inactive = in between;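 note: fluorescent Galphao activated with aluminum fluoride binding bead-coupled RGS4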
# Target sequence (P09471 whole entry, looked up): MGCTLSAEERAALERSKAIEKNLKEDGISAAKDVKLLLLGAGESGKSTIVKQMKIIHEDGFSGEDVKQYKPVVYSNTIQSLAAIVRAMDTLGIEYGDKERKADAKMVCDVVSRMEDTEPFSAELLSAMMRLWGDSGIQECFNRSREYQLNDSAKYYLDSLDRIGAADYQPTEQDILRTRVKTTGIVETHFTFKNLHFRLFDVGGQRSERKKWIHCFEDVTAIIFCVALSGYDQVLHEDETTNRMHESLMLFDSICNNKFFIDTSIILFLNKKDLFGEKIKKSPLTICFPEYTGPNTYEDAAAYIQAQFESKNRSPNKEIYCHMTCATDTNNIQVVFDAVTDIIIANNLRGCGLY
# GSH bead fluor: compound fluoresces at 488/530 nm on GSH beads; GSH beads flow cytometry, compound fluorescence 488/530 nm; hits give high values; fluorescence (KMESF) at 10 µM; 190,000 tested, 0.25% active; AID 1776; in the data active = fluorescence above about 89;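 note: glutathione beads carrying GST-tagged Bcl family fusion proteins plus one bare bead set; values are compound well signal with DMSO vehicle wells as background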
# RGS7-Gao reg: human RGS7-Galphao interaction regulation. P09471. Multiplexed bead flow cytometry, RGS7-Galphao binding; actives lie on both sides. binding response (% of control), % at 10 µM. 220,000 tested, 0.35% active. AID 1439; in the data active = binding response below about 49% or above about 150%; inconclusive = no clear call, values can overlap the other calls; inactive = in between;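 note: fluorescent Galphao held in activated GDP-AlF4 state binding bead-coupled RGS7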
# RGS16-Gao HTS: RGS16-Galphao interaction regulator (human). 220,000 tested, 0.38% active. AID 1441. bead-based flow cytometry RGS16-Galphao binding, fluorescence; actives lie on both sides. binding response (% of control), % at 10 µM; call rule not given here;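 note: Galphao activated by GDP with aluminum fluoride before binding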
# RGS8-Gao reg: regulators of human RGS8-Galphao interaction. P09471. multiplexed bead flow cytometry, RGS8-Galphao binding; actives lie on both sides. response (percent of control binding), % at 10 µM. 220,000 tested, 0.34% active. AID 1423; in the data active = response below about 60% or above about 140%; inactive = in between;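 note: Galphao activated as the GDP aluminium fluoride complex binding bead-coupled RGS8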
# Avidin fluor: compound fluoresces at 488/530 nm on avidin beads; compound fluorescence 488/530 nm, flow cytometry; hits give high values; fluorescence (KMESF) at 10 µM; 220,000 tested, 0.38% active; AID 1775; in the data active = fluorescence above about 47
# An asterisk follows results filed as active; ? = inconclusive; . = not tested or not shown; [ ] = remark or other dose. Hits are enriched below; roughly 1.2% of the tested compounds scored in any of these assays.
SMILES,RGS4-Gao reg,GSH bead fluor,RGS7-Gao reg,RGS16-Gao HTS,RGS8-Gao reg,Avidin fluor
COC(=O)c1c(NC(=O)CSc2nnc(-c3ccco3)n2Cc2ccccc2)sc(C)c1C,100,268*,104,102,102,8
CCOC(=O)c1[nH]c(C)c(C(=O)Nc2ccc(C)c(Cl)c2)c1C,100,25,110,101,102,62*
COC(=O)c1cc(OC)c(OC)c(OC)c1N,110,259*,108,113,103,7
COCCN1C(=O)c2ccccc2C(C(=O)Nc2ccc3c(c2)OCCO3)C1c1ccc(F)cc1 (stereo unspecified),104,8,115,96,99,62*
S=C(Nc1cccc2ccccc12)NN1CCOCC1,117,24,116,116,104,47*
COc1ccc(NC(=O)CCNS(=O)(=O)c2ccc3c(c2)c(=O)n(C)c(=O)n3C)cc1,106,24,138,106,100,69*
C=CCN1C(=O)C(CC(=O)Nc2ccccc2)S/C1=N/c1nccs1 (stereo unspecified),101,.,?,98,101,3
CC(Oc1ccccc1)C(=O)NC1=NCCS1 (stereo unspecified),91,10,95,92,96,10
Oc1c(Cl)cc(Cl)c2cccnc12,97,19,99,95,98,8
CCOC(=O)C(NC(C)=O)(Nc1cccc(F)c1)C(F)(F)F (stereo unspecified),104,38,103,103,106,10
COc1ccc(N2C(=O)C(CC(=O)O)S/C2=C\C(C)=O)cc1 (stereo unspecified),94,251*,96,99,97,6
COc1cc(OC)c(-c2c3cc(O)c(=O)cc-3oc3cc(O)c(O)cc23)cc1OC,37*,283*,-3.2*,30,32*,-1
Cn1c(NC(=O)c2ccc(F)cc2)c(-c2ccccn2)c(=O)c2ccccc21,100,.,?,102,99,9
COC(=O)CCSCC(=O)N1N=C(c2ccc(Br)cc2)CC1c1cccc(OC)c1OC (stereo unspecified),97,10,99,99,100,13
O=C(C1CCN(S(=O)(=O)N2CCC3(CC2)OCCO3)CC1)N1CCC(Cc2ccccc2)CC1,387*[activator],28,298*[activator],526*[activator],117,233*
Cc1ccnc2nc(C(=O)N3CCN(c4ccc(F)cc4)CC3)nn12,97,249*,97,58,95,5
O=C(COC(=O)c1cccc(F)c1)NC1CC1,103,10,97,104,98,13
S=C1N(c2ccccc2)C(c2ccccc2)N2CCCN12 (stereo unspecified),102,14,98,96,102,13
COCCNC(=O)C(=O)N/N=C(\C)CC(=O)Nc1cccc(C(F)(F)F)c1,105,.,?,108,105,5
CC(C)(C)NC(=O)c1cccc(NC(=O)c2ccc(NC(=O)c3ccco3)cc2)c1,99,29,102,100,101,10
Cn1c(=O)c2c(nc(N3CCc4ccccc4C3)n2Cc2ccccc2F)n(C)c1=O,100,11,100,102,102,31
Cc1c(C)c2ccc(OS(C)(=O)=O)c(C)c2oc1=O,98,19,99,100,101,6
CCOC(=O)NC(CC(=O)O)c1ccc(OC)c(OC)c1 (stereo unspecified),106,259*,102,104,102,8
Cc1cc(C(=O)NCC(=O)OC(C(=O)Nc2cc(C(F)(F)F)ccc2Cl)c2ccccc2)ccc1[N+](=O)[O-] (stereo unspecified),101,257*,102,104,101,7
Cc1ccc(NS(=O)(=O)c2ccc3c(c2)NC(=O)CC(=O)N3)cc1C,99,26,111,107,98,58*
SMILES,RGS4-Gao reg,GSH bead fluor,RGS7-Gao reg,RGS16-Gao HTS,RGS8-Gao reg,Avidin fluor
CC1CCN(S(=O)(=O)c2ccc3ncn(CC(=O)N4CCN(C)CC4)c(=O)c3c2)CC1,89,15,90,94,96,6
C=CCSc1nc(C)c(CC(=O)OCC(C)C)c(=O)[nH]1,102,18,108,106,101,48*
O=C(CN1CCOCC1)n1c2ccccc2c2ccccc21,98,256*,100,96,99,8
O=C(NCCN1CCOCC1)c1cc2sccc2n1Cc1ccc(Cl)cc1,104,15,109,102,102,52*
COc1cc(Cl)c(C)cc1NC(=O)CNC(C)c1ccccc1OC (stereo unspecified),93,21,90,50,85,16
CCN(CC)CC(=O)N1c2ccccc2CCc2ccc(NC(=O)c3cc(OC)c(OC)c(OC)c3)cc21,101,.,?,97,99,8
O=C(CSc1nc2ccccc2o1)N1CCCC1,103,260*,101,100,102,8
O=C(CNc1cccc(C(F)(F)F)c1)N/N=C/c1ccccc1C(=O)O,101,.,?,102,103,6
CCN(c1ccccc1)S(=O)(=O)c1ccc(C(=O)Oc2ccc(C(C)=O)cc2)cc1,102,9,98,102,101,14
CCOC(=O)Cc1csc(NC(=O)NC2(C(F)(F)F)Oc3cc(Cl)c(Cl)cc3O2)n1,97,35,97,97,98,12
O=C(CCC(=O)Nc1ccc(Cl)cc1Cl)NNC(=O)Nc1ccccc1,101,19,?,99,99,9
O=C(N/N=C/c1ccc(-c2ccccc2[N+](=O)[O-])o1)c1cncc(Br)c1,85,6,78,23,80,83*
C=CCN=C1S/C(=C\c2ccc(Cl)cc2)C(=O)N1CC=C,122,.,?,114,98,49*
CSc1ccccc1NS(=O)(=O)c1ccccc1,102,21,104,104,103,48*
S=c1[nH]nc(-c2ccc(Cl)cc2)n1/N=C/C=C/c1ccco1,99,.,?,97,96,7
Cc1c(C(=O)O)sc2nc(CSc3ncc(C(F)(F)F)cc3Cl)[nH]c(=O)c12,103,.,?,106,101,7
Cc1ccc(C)c(C(=O)COc2ccc(C)nc2[N+](=O)[O-])c1,94,256*,102,91,95,6
CN1C(=O)c2ccccc2Sc2ccc(NC(=O)NC3CC3)cc21,108,20,133,105,100,92*
Cc1cc(C)n2nc3nc(N4CCCC4)nc(-c4ccccc4)c3c2n1,104,9,115,97,102,58*

# Source: PubChem BioAssay
